The nature of assay [1]: NCI Yeast Anticancer Drug Screen. Data for the rad50 strain (AID 155).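 Further: 0% = growth of vehicle-only cultures of the same strain.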 To be noted: S. cerevisiae rad50 strain growth inhibition, hits give high values. In a few lines:
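Genetically altered yeast (DNA repair pathway); compound treatment; growth inhibition vs vehicle ctrl.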

Assay [2] is described as follows: NCI Yeast Anticancer Drug Screen. Data for the mec2-1 strain (AID 157). To be noted: S. cerevisiae mec2-1 strain, hits give high values. In a few lines:
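Mutant yeast (mec2-1) grown with compound; growth inhibition relative to vehicle control reported.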

A short description of assay [3]: NCI Yeast Anticancer Drug Screen. Data for the sgs1 mgt1 strain (AID 161).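 Further: 0% = growth of cultures given vehicle only.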 Conditions: S. cerevisiae sgs1 mgt1 strain, hits give high values. In a few lines:
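Yeast cells carrying a defined DNA-repair defect were exposed to test compounds. Growth inhibition was measured relative to vehicle-treated controls.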

The nature of assay [4]: NCI Yeast Anticancer Drug Screen. Data for the cln2 rad14 strain (AID 165).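 Further: 0% = growth equal to vehicle treated cultures.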 To be noted: S. cerevisiae cln2 rad14 strain, hits give high values. In a few lines: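 Readout is yeast growth inhibition versus vehicle-treated controls, using a strain with cln2 and rad14 alterations exposed to compound.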
Assay [5] in a line: NCI Yeast Anticancer Drug Screen. Data for the bub3 strain (AID 167). To be noted: S. cerevisiae bub3 mutant strain, hits give high values. In a few lines: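 Yeast carrying a defined mutation is treated with each compound, and growth is compared with that of vehicle-exposed cells to give inhibition.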
Assay [6] is described as follows: NCI Yeast Anticancer Drug Screen. Data for the mlh1 rad18 strain (AID 175). Conditions: S. cerevisiae mlh1 rad18 strain growth inhibition, hits give high values. In a few lines: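 Genetically defined yeast (DNA repair-deficient) exposed to compounds; growth inhibition determined relative to vehicle.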
The mark [7] stands for this setting: at 5.0 µM (retest, dose inferred, filed as 0.5).
The mark [8] stands for this setting: at 50.0 µM (retest, dose inferred, filed as 5.0).

Compounds without any hit were thinned out: in the full panel of roughly 79,000, 15% have a hit. Values without a mark were called inactive. Activity calls are given as the source filed them. No stated cut-off is given here; in the data, active means growth inhibition above about 70%; inactive means the rest.

On to `CC(C)N(C(=O)CC1(O)CCCCC1)C(C)C`, for which the growth inhibition is 2% in assay [1] (setting [7]); -14% in assay [1] (setting [8]); -0.25% in assay [1] (at 50.0 µM); -5% in assay [2] (setting [7]); 1% in assay [2] (setting [8]); -11.9% in assay [2] (at 50.0 µM). The growth inhibition in assay [3] (setting [7]) was 1%; in assay [3] (setting [8]), -11%; in assay [3] (at 50.0 µM), -14.6%; in assay [4] (setting [7]) it was -6%; in assay [4] (setting [8]) it was 4%; in assay [4] (at 50.0 µM) it was 73.8% (active). The growth inhibition is -1% in assay [5] (setting [7]); 6% in assay [5] (setting [8]); -9.25% in assay [5] (at 50.0 µM); 0% in assay [6] (setting [7]); -9% in assay [6] (setting [8]); 1.85% in assay [6] (at 50.0 µM).

Take `CCOC(=O)/C(=C\c1cccc(Br)c1)C(C)=O`: the growth inhibition was 47% in assay [1] (setting [7]); 100% (active) in assay [1] (setting [8]); 92.8% (active) in assay [1] (at 50.0 µM); 51% in assay [2] (setting [7]); 99% (active) in assay [2] (setting [8]); 94.9% (active) in assay [2] (at 50.0 µM). For the same molecule, the growth inhibition was 47% in assay [3] (setting [7]); 99% (active) in assay [3] (setting [8]); 93.1% (active) in assay [3] (at 50.0 µM); 45% in assay [4] (setting [7]); 99% (active) in assay [4] (setting [8]); 92.9% (active) in assay [4] (at 50.0 µM). The growth inhibition in assay [5] (setting [7]) was 87% (active); in assay [5] (setting [8]), 100% (active); in assay [5] (at 50.0 µM), 92.7% (active); in assay [6] (setting [7]), 82% (active); in assay [6] (setting [8]), 100% (active); in assay [6] (at 50.0 µM), 92.5% (active).

On to `NC(=O)CC1CCC(c2ccccc2)CC1` (stereo not given), for which the growth inhibition was -1% in assay [1] (setting [7]); -59% in assay [1] (setting [8]); 44% in assay [1] (at 50.0 µM); -6% in assay [2] (setting [7]); -23% in assay [2] (setting [8]); 6.95% in assay [2] (at 50.0 µM). In addition, the growth inhibition is -1% in assay [3] (setting [7]); -14% in assay [3] (setting [8]); 77.3% (active) in assay [3] (at 50.0 µM); 2% in assay [4] (setting [7]); -8% in assay [4] (setting [8]); -47.6% in assay [4] (at 50.0 µM). In addition, the growth inhibition in assay [5] (setting [7]) is -12%; in assay [5] (setting [8]) it was -53%; in assay [5] (at 50.0 µM), 12.7%; in assay [6] (setting [7]), 0%; in assay [6] (setting [8]) it was -31%; in assay [6] (at 50.0 µM) it was 41.8%.

Regarding `COc1ccc(CSC2=C(C#N)C(=O)NC3(CCCCC3)S2)cc1`, the growth inhibition in assay [1] (setting [7]) was 23%; in assay [1] (setting [8]), 11%; in assay [1] (at 50.0 µM), 3.6%; in assay [2] (setting [7]), -1%; in assay [2] (setting [8]), 4%; in assay [2] (at 50.0 µM), 2.25%. The growth inhibition was 23% in assay [3] (setting [7]); 14% in assay [3] (setting [8]); 6.2% in assay [3] (at 50.0 µM); -1% in assay [4] (setting [7]); 16% in assay [4] (setting [8]); 28.5% in assay [4] (at 50.0 µM). Moreover, the growth inhibition in assay [5] (setting [7]) was 6%; in assay [5] (setting [8]), 6%; in assay [5] (at 50.0 µM) it was -13.2%; in assay [6] (setting [7]) it was 18%; in assay [6] (setting [8]) it was -2%; in assay [6] (at 50.0 µM), 7.75%.

With `CCOC(=O)c1ccc(-n2c(C)nc3ccc(Br)cc3c2=O)cc1`, the growth inhibition in assay [1] (setting [7]) was -4%; in assay [1] (setting [8]), -6%; in assay [1] (at 50.0 µM), 53%; in assay [2] (setting [7]), -1%; in assay [2] (setting [8]) it was -7%; in assay [2] (at 50.0 µM) it was 61.6%. The growth inhibition in assay [3] (setting [7]) was -4%; in assay [3] (setting [8]), -7%; in assay [3] (at 50.0 µM), 40%; in assay [4] (setting [7]), 0%; in assay [4] (setting [8]) it was -6%; in assay [4] (at 50.0 µM) it was 64.5%. Besides, the growth inhibition in assay [5] (setting [7]) is 1%; in assay [5] (setting [8]), -1%; in assay [5] (at 50.0 µM), 77.6% (active); in assay [6] (setting [7]), -2%; in assay [6] (setting [8]), -6%; in assay [6] (at 50.0 µM) it was 74.8% (active).

For `C[Si](C)(CCC(=O)O)O[Si](C)(C)CCC(=O)O`, the growth inhibition in assay [1] (setting [7]) is -6%; in assay [1] (setting [8]), 91% (active); in assay [1] (at 50.0 µM), 99.5% (active); in assay [2] (setting [7]) it was -4%; in assay [2] (setting [8]), 92% (active); in assay [2] (at 50.0 µM), 99.7% (active). Further, the growth inhibition in assay [3] (setting [7]) was -6%; in assay [3] (setting [8]), 91% (active); in assay [3] (at 50.0 µM), 99.5% (active); in assay [4] (setting [7]), -1%; in assay [4] (setting [8]), 59%; in assay [4] (at 50.0 µM) it was 98.2% (active). Also, the growth inhibition in assay [5] (setting [7]) is -9%; in assay [5] (setting [8]) it was 99% (active); in assay [5] (at 50.0 µM) it was 99.5% (active); in assay [6] (setting [7]) it was -1%; in assay [6] (setting [8]), 68%; in assay [6] (at 50.0 µM), 99.2% (active).

Consider `ClC1=C(Cl)C(Cl)(Cl)C(Cl)(Cl)C1(Cl)Cl`, for which the growth inhibition in assay [1] (setting [7]) was 55%; in assay [1] (setting [8]), 7%; in assay [1] (at 50.0 µM), 99.7% (active); in assay [2] (setting [7]), 49%; in assay [2] (setting [8]) it was 99% (active); in assay [2] (at 50.0 µM), 99.5% (active). Moreover, the growth inhibition in assay [3] (setting [7]) was 59%; in assay [3] (setting [8]), 62%; in assay [3] (at 50.0 µM), 99.7% (active); in assay [4] (setting [7]), 31%; in assay [4] (setting [8]) it was 98% (active); in assay [4] (at 50.0 µM), 98% (active). Besides, the growth inhibition in assay [5] (setting [7]) was 41%; in assay [5] (setting [8]) it was 98% (active); in assay [5] (at 50.0 µM), 99.4% (active); in assay [6] (setting [7]), 84% (active); in assay [6] (setting [8]), 99% (active); in assay [6] (at 50.0 µM), 99.2% (active).

With `COc1ccc(C(=O)CC(=O)c2ccccc2)cc1`, the growth inhibition is 1% in assay [1] (setting [7]); 99% (active) in assay [1] (setting [8]); -6.2% in assay [1] (at 50.0 µM); -1% in assay [2] (setting [7]); 99% (active) in assay [2] (setting [8]); 17.8% in assay [2] (at 50.0 µM). The growth inhibition is 2% in assay [3] (setting [7]); 99% (active) in assay [3] (setting [8]); 20.4% in assay [3] (at 50.0 µM); -15% in assay [4] (setting [7]); 99% (active) in assay [4] (setting [8]); -17.3% in assay [4] (at 50.0 µM). The growth inhibition was 24% in assay [5] (setting [7]); 99% (active) in assay [5] (setting [8]); 80% (active) in assay [5] (at 50.0 µM); 0% in assay [6] (setting [7]); 99% (active) in assay [6] (setting [8]); 14.1% in assay [6] (at 50.0 µM).

Regarding `COc1cccc(/C=C2\CCC(CN(C)C)C2=O)c1` (stereo not given), the growth inhibition is 27% in assay [1] (setting [7]); 95% (active) in assay [1] (setting [8]); 93.5% (active) in assay [1] (at 50.0 µM); 21% in assay [2] (setting [7]); 99% (active) in assay [2] (setting [8]); 93.8% (active) in assay [2] (at 50.0 µM). For the same molecule, the growth inhibition in assay [3] (setting [7]) was 39%; in assay [3] (setting [8]), 99% (active); in assay [3] (at 50.0 µM) it was 93.3% (active); in assay [4] (setting [7]) it was 28%; in assay [4] (setting [8]) it was 98% (active); in assay [4] (at 50.0 µM) it was 91.6% (active). Further, the growth inhibition was 48% in assay [5] (setting [7]); 99% (active) in assay [5] (setting [8]); 92.5% (active) in assay [5] (at 50.0 µM); 35% in assay [6] (setting [7]); 99% (active) in assay [6] (setting [8]); 91.7% (active) in assay [6] (at 50.0 µM).

In the case of `CN(C)CCCc1ccc2oc3ccccc3c2c1`, the growth inhibition in assay [1] (setting [7]) is 5%; in assay [1] (setting [8]), 65%; in assay [1] (at 50.0 µM) it was 77.8% (active); in assay [2] (setting [7]) it was 4%; in assay [2] (setting [8]), 39%; in assay [2] (at 50.0 µM), 40.7%. For the same molecule, the growth inhibition in assay [3] (setting [7]) was 6%; in assay [3] (setting [8]), 54%; in assay [3] (at 50.0 µM), 48.6%; in assay [4] (setting [7]), 15%; in assay [4] (setting [8]) it was 34%; in assay [4] (at 50.0 µM), 27.1%. For the same molecule, the growth inhibition in assay [5] (setting [7]) was 14%; in assay [5] (setting [8]), 77% (active); in assay [5] (at 50.0 µM), 69%; in assay [6] (setting [7]) it was 7%; in assay [6] (setting [8]), 42%; in assay [6] (at 50.0 µM), 48%.

For the origin of these results see PubChem BioAssay (NCI).
